Measured values reported in PubChem BioAssay AID2284147 (EPA ToxCast).
Calls of active or inactive are those of the source. The calls were made as follows: active = hit-call score of the fitted dose curve at least 0.9, where 1 is the maximum; inactive = score below 0.9.

molecular target: human Angiotensin Receptor AT2 Antagonism, AGTR2 (gene 186) (UniProt P50052); assay: ERF_TW_GPCR_hAGTR2: Eurofins (ERF) G Protein-Coupled Receptor (GPCR) Radioligand Binding LeadHunter Assay for human Angiotensin Receptor AT2 Antagonism
Sequence (P50052 whole entry, looked up): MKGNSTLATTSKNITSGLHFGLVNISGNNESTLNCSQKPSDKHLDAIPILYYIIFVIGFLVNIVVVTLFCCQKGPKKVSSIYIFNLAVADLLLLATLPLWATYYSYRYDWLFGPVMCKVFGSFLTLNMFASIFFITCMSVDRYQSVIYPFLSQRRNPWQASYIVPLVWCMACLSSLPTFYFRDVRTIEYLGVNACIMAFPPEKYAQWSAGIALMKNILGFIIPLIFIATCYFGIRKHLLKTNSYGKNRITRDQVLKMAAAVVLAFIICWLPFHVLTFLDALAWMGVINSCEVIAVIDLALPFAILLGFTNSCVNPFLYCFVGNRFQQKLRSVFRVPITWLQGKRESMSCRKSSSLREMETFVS
Protocol: ERF_TW_GPCR_hAGTR2 is a biochemical, single-readout assay that uses extracted gene-proteins in a cell-free assay. Measurements were taken 3 hour after chemical dosing in a 96-well plate. See AT2 Human Angiotensin GPCR Binding (Agonist Radioligand) Assay, Panlabs.ERF_TW_GPCR_hAGTR2 is an assay component calculated from the ERF_TW_GPCR_hAGTR2 assay. It is designed to measure radioligand binding using a type of binding reporter as detected by scintillation counting with radiometry technology.Data from the assay component ERF_TW_GPCR_hAGTR2 was analyzed at the assay endpoint, ERF_TW_GPCR_hAGTR2, in the positive analysis fitting direction relative to DMSO as the negative control and baseline of activity. Using a type of binding reporter, gain-of-signal activity can be used to understand changes in radioligand binding as they relate to gene AGTR2. To generalize the intended target to other relatable targets, this assay endpoint is annotated to the gpcr intended target family, where the subfamily is angiotensin.
Human recombinant angiotensin AT2 receptors expressed in CHO-K1 cells are used in modified Tris-HCl buffer pH 7.4. A 2.4 ug aliquot is incubated with 0.05 nM [125I] CGP-42112A for 3 hours at 37C. Non-specific binding is estimated in the presence of 10 uM (Sar1, Ile8)-Angiotensin II. Membranes are filtered and washed, the filters are then counted to determine [125I] […]

Question: With `O=C(/C=C/c1ccc(O)cc1)CC(=O)/C=C/c1ccc(O)cc1` as the molecule, how does the AC50 read?
Answer: The AC50 was 1750 nM (active).
